Screening data: PubChem, National Center for Advancing Translational Sciences (NCATS)
Compounds with a hit are over-represented: about 17% of the library has one in this group of screens.
ATXN viability = cell viability loss in ATXN counter-screen; S2 cells (HEK-293 line with an ATXN2-luciferase reporter) viability, CellTiter-Fluor protease fluorescence, 24 h; Potency, µM (top dose mostly 56.7 µM), hits mostly cytotoxic; 0.49% of 400,000 active; AID 651635; further: nearly all actives have a fitted effect of over 40% in size
TGFb SMAD3 inh = inhibitors of TGF-b signaling | HepG2 CAGA-GFP TGF-b/SMAD3 reporter, GFP fluorescence, 18 h; TGF-beta stimulated, 500 pg/mL final | Potency, µM (titrated, usually from 46.1 µM), inactives show at the top dose activity, negative = inhibition, actives largely listed as inhibitors | 1.2% of 410,000 active | AID 588855; further: on the % scale 0 is the no-effect control and ±100 the full control effect; nearly all actives have a fitted effect of over 65% in size
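Per well, imaged GFP fluorescence of HEPG2 CAGA-GFP cells gives the signal; cells get compound, then TGF-beta (500 pg/mL final), 18 h at 37 degrees C; %Activity versus -TGF-beta and +DMSO controls.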
HepG2 tox = kills HepG2 cells in TGF-b inhibitor counter-screen | Potency, µM (highest dose often 46.1 µM), without a hit: at the highest dose activity change, negative = cytotoxicity, usual class: cytotoxic | 0.76% of 410,000 active | HepG2 CAGA-GFP viability, ATP luminescence, 18 h
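HepG2 CAGA-GFP cells (1000/well, DMEM with 1% FBS) received compound, then TGF-beta at 500 pg/mL final, and were incubated 18 hours at 37 degrees C. Viability was read by CellTiter-Glo luminescence. Media-only wells were set as complete cell-killing and DMSO as no toxicity.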
TDP1 cell CPT = DT40-hTDP1 cell growth loss with CPT; 12% of 420,000 active; Potency, µM (titrated, usually from 46.2 µM), inactives show top-dose activity change, negative = growth inhibition, actives largely listed as inhibitors; chicken DT40 Tdp1-/-;hTDP1 cells + 20 nM CPT, ATP luminescence, 48 h; further: on the % scale 0 is the no-effect control and ±100 the full control effect; nearly all actives have a fitted effect of over 55% in size
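Chicken DT40 Tdp1-/- cells complemented with human TDP1, 400 cells/well, exposed to compounds plus 20 nM camptothecin for at least 48 h at 37 C; viability read as ATP content by CellTiter-Glo luminescence.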
TDP1 cell noCPT = qHTS for Inhibitors of human tyrosyl-DNA phosphodiesterase 1 (TDP1): qHTS in cells in absence of CPT; 15% of 420,000 active; DT40 Tdp1-/- hTDP1 cells, no CPT, ATP luminescence, 48 h; Potency, µM (series often up to 46.2 µM), without a hit: at the top dose activity change, negative = growth inhibition, actives largely listed as inhibitors; further: on the % scale 0 is the no-effect control and ±100 the full control effect; nearly all actives have a fitted effect of over 55% in size
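Growth kinetics read by CellTiter-Glo luminescence after ≥48 hr at 37 °C. Cells: DT40 Tdp1-/- stably carrying human TDP1, 400 per well, compound exposure in the absence of CPT (DMSO vehicle).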
ATXN2 expr inh = reduces ATXN2 reporter expression in HEK-293 cells; HEK-293 ATXN2-luciferase reporter, luminescence, 24 h; Potency, µM (highest dose often 57 µM), for the others: top-dose activity change, negative = inhibition, most hits filed as inhibitors; 0.72% of 360,000 active; AID 1745845; further: on the % scale 0 is the no-effect control and ±100 the full control effect; nearly all actives have a fitted effect of over 55% in size
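ATXN2-luciferase reporter cells (luciferase flanked by upstream and downstream ATXN2 gene portions) were treated 24 h at 37 °C with compounds at up to 57 uM. SteadyGlo luminescence gave expression; GF-AFC fluorescence gave viability.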
Starred values were filed as active, the others as inactive; i = inactive; u = inconclusive; x = no result given; [ ] = remark or other dose. The call rests on the fitted dose curve; in most records, active means well fitted curve in the direction sought with a large enough effect; inconclusive means small, poorly fitted or top-dose-only effect, or another doubt; inactive means no such curve, though single readings can be large; an effect the other way counts as inactive or inconclusive. Potency means the concentration at half of the fitted maximal effect.

SMILES	ATXN viability	TGFb SMAD3 inh	HepG2 tox	TDP1 cell CPT	TDP1 cell noCPT	ATXN2 expr inh
Cc1ccc2c(c1)N(C(=O)c1ccco1)C(C)(C)c1ssc(=S)c1-2	i	0.2%	0.8%	-27.9%	u	-17.7%
O=C(O)c1cccc(N/N=C/c2sc(N3CCOCC3)nc2-c2ccccc2)c1	i	3.3%	2.1%	-0.4%	9.3%	44.4%
Cc1cnc(Nc2cccc(CN3CCOCC3)c2)nc1Nc1cccc(S(=O)(=O)NC(C)(C)C)c1	x	x	x	x	x	8.2%
Cc1c(NS(=O)(=O)c2cccc(C(=O)OCC(=O)c3ccc(Cl)cc3)c2)c(=O)n(-c2ccccc2)n1C	i	-1.2%	-28.3%	-20.0%	-12.3%	10.1%
COCCNC(=O)c1ccc2c(c1)C(=O)c1ccccc1-2	i	-9.0%	-5.9%	14.8%	-19.6%	x
Cc1ccc(-c2cn(-c3ccc(SC(F)F)cc3)c3[n+]2CCC3)cc1	i	-8.1%	-8.9%	0.651µM*	0.461µM*	-24.1%
CCOC(=O)c1c(C)[nH]c(C)c1C(=O)COC(=O)[C@@H](NC(=O)c1ccccc1OCC)C(C)C	i	u	-33.3%	u	20.6µM*	-2.8%
COc1ccc(/C=C2/SC(=S)N(CCCC(=O)N3CCN(C)CC3)C2=O)cc1	x	u	-9.3%	u	20.6µM*	-27.3%
CCc1c(C)nc2cc(-c3cccc(Br)c3)[nH]n2c1=O	i	-23.6%	-32.1%	4.61µM*	1.46µM*	7.8%
COc1cccc(-c2nc(SCc3ccc(C)cc3)n3[nH]c(=O)cc3n2)c1	i	u	-20.6%	18.4µM*	16.4µM*	-5.2%
CCc1cccc(C)c1NC(=O)CN1CCN(S(=O)(=O)c2ccc(C(C)(C)C)cc2)CC1	i	u	-0.1%	-41.7%	23.1µM*	5.3%
COc1ccc(-c2cnc3c(NC(C)=O)cc(-c4ccccc4CN(C)C)cn23)cc1OC	i	29.4%	-30.6%	u	u	-1.3%
NC1CONC1=O (stereo not given)	x	x	x	-17.9%	u	x
COc1ccccc1N1CCN(c2nc(CNC(=O)c3cc(C)oc3C)nc3ccccc23)CC1	u	x	x	-19.9%[9.04 µM]	u	x
COc1ccc(C2=Nc3ccccc3N(C(=O)c3ccc(C(F)(F)F)cc3)C2C(=O)Nc2ccc3c(c2)OCCO3)cc1 (stereo not given)	x	x	x	6.7%	-16.1%	x
NC1=CC(=O)C(=O)c2ccccc21	i	u	-99.0%	23.1µM*	16.4µM*	u
Cc1ccc(C(=O)/C=C/Nc2ccccn2)cc1	i	8.2%	-23.6%	-25.5%	-7.4%	u
CC(C)COc1cccc(C(=O)Nc2cc(S(=O)(=O)N3CCOCC3)ccc2N2CCCC2)c1	i	u	2.9%	u	20.6µM*	15.4%
COc1cc(NC(=O)Cn2cnc(C(=O)Nc3ccc(C)c(C)c3)n2)cc(OC)c1OC	i	-19.4%	-0.4%	-13.3%	-13.2%	1.7%
CCOC(=O)c1c(C)[nH]c(C)c1C(=O)CSc1nnc(-c2ccco2)n1Cc1ccccc1	i	20.9%	-3.9%	u	u	-9.4%
COc1cc(NC(=O)CN2C(=O)c3ccccc3S2(=O)=O)c(OC)cc1Cl	i	0.3%	-4.2%	-2.9%	-0.5%	3.0%
O=C(/C=C/c1cccc(Br)c1)c1ccc2c(c1)OCO2	u	u	-86.5%	u	u	-1.6%
S=C(NCCC1=CCCCC1)NCc1ccco1	i	5.0%	0.0%	16.4µM*	10.3µM*	25.3%
CC(C)CNC(=O)C(=O)Nc1c2c(nn1-c1ccc(Cl)cc1)CSC2	i	-2.7%	-10.4%	u	-24.1%	6.2%
C=CCc1cccc(/C=N/NC(=O)CNc2ccccc2)c1O	u	u	-51.4%	20.6µM*	5.17µM*	17.8µM*
SMILES	ATXN viability	TGFb SMAD3 inh	HepG2 tox	TDP1 cell CPT	TDP1 cell noCPT	ATXN2 expr inh
CCCC(C)(C)C(=O)N1CCC1(C)C(=O)Nc1cccc2ccccc12 (stereo not given)	i	-16.9%	-7.2%	20.6µM*	10.3µM*	-7.6%
O=C(NCc1ccco1)c1ccccc1NS(=O)(=O)c1ccc(Br)s1	i	u	-40.9%	u	u	-11.8%
CC(C)CCn1c(Sc2nc3ccccc3s2)nc2c1c(=O)[nH]c(=O)n2C	i	-17.1%	-52.0%	u	16.4µM*	-14.0%
CC(C)Nc1nc(NCCN2CCNC2=O)c2sccc2n1	i	11.5%	-1.3%	10.4%	-1.0%	-7.3%
C[C@H](CCC(=O)O)[C@H]1CC[C@H]2[C@@H]3[C@H](O)C[C@@H]4C[C@H](O)CC[C@]4(C)[C@@H]3CC[C@]12C	x	x	x	x	x	7.3%
COc1ccc(Br)cc1CNC(=O)c1ccc2c(c1)N(C)CCS2	u	-3.0%	-32.9%	23.1µM*	u	0.0%
Cc1c(Cl)cccc1NC(=O)Nc1ccccc1C(N)=O	i	3.2%	-0.5%	4.11µM*	6.51µM*	x
COc1ccc(-c2ccc(-c3nc4ccc(C)cn4c3NC3CCCCC3)cc2OC)cc1	i	u	-20.4%	10.3µM*	13µM*	u
CC1CCC(NC(=O)c2ccc(CSc3nc4ccncc4n3Cc3ccc(F)cc3)cc2)CC1 (stereo not given)	u	3.55µM*	-30.0%	u	7.31µM*	u
Cc1cc2cc(CN(Cc3ccc4c(c3)OCO4)Cc3nnnn3C3CCCC3)c(=O)[nH]c2cc1C	u	0.5%	-3.9%	16.4µM*	13µM*	2.5%
NNC(=O)Nc1cccc(C(F)(F)F)c1	i	13.6%	2.3%	-6.6%	19.0%	-4.6%
CCc1nnc(N2CCN(c3ncnc4c3oc3ccccc34)CC2)s1	i	-1.3%	-4.1%	18.4µM*	18.4µM*	-30.4%
CC(C)c1cccc(C(C)C)c1NC(=O)CCl	i	-22.0%	-2.9%	u	16.4µM*	-26.1%
Cc1ccc(-n2nnnc2CNC(=O)c2ccccc2)cc1C	x	0.6%	0.0%	-17.4%	-15.1%	x
CN(C(=O)Nc1ccc(F)cc1)[C@H]1C[C@H]2c3[nH]c4ccccc4c3CCN2C(=O)[C@H]1CO	i	-7.9%	-21.7%	-29.9%	-24.9%	12.7%
